The record followed here is PubChem BioAssay (NCI).

About 79,000 compounds went through this panel and 15% of them were active in at least one assay; those are over-represented in the sample as a whole. A number with no mark means an inactive call. Activity calls are given as the source filed them. No stated cut-off is given here; in the data, active means growth inhibition above about 70%; inactive means the rest.

Test [1] is described as follows: NCI Yeast Anticancer Drug Screen. Data for the rad50 strain (AID 155).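 Further: 0% = growth of vehicle-only cultures of the same strain.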 To be noted: S. cerevisiae rad50 strain growth inhibition, stronger effect = higher value. The procedure, abridged:
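Growth of the mutant yeast was measured after compound exposure and referenced to vehicle-treated cultures.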

A short description of test [2]: NCI Yeast Anticancer Drug Screen. Data for the mec2-1 strain (AID 157). Particulars: S. cerevisiae mec2-1 strain, stronger effect = higher value. The procedure, abridged: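 Each compound was tested on mec2-1 yeast, a strain altered in DNA damage repair or cell cycle control. Growth inhibition is reported relative to vehicle.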
Test [3] can be described thus: NCI Yeast Anticancer Drug Screen. Data for the sgs1 mgt1 strain (AID 161).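 Further: 0% = growth of cultures given vehicle only.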 Particulars: S. cerevisiae sgs1 mgt1 strain, stronger effect = higher value. In outline:
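Inhibition of yeast growth, normalised to vehicle-treated controls, is reported for a strain bearing genetic alterations in DNA damage repair.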

Test [4] is described as follows: NCI Yeast Anticancer Drug Screen. Data for the cln2 rad14 strain (AID 165).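 Further: 0% = growth equal to vehicle treated cultures.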 Particulars: S. cerevisiae cln2 rad14 strain, stronger effect = higher value. The procedure, abridged:
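Test compounds were added to cln2 rad14 yeast cultures; inhibition of growth was then determined by comparison with vehicle treatment.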

A short description of test [5]: NCI Yeast Anticancer Drug Screen. Data for the bub3 strain (AID 167). To be noted: S. cerevisiae bub3 mutant strain, stronger effect = higher value. In outline:
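Whole-cell yeast assay. The mutant strain was incubated with compounds, and growth inhibition was determined by comparison with vehicle-treated cells.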

Test [6] in a line: NCI Yeast Anticancer Drug Screen. Data for the mlh1 rad18 strain (AID 175). To be noted: S. cerevisiae mlh1 rad18 strain growth inhibition, stronger effect = higher value. In outline:
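Inhibition values reflect reduced growth of mutant yeast versus vehicle-treated controls following compound exposure; the mutations affect DNA damage repair.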

The mark [7] stands for this setting: at 5.0 µM (retest, dose inferred, filed as 0.5).
[8] abbreviates: at 50.0 µM (retest, dose inferred, filed as 5.0).

Turning to `Cc1cc(=O)c2cc(N=Cc3ccc([N+](=O)[O-])o3)ccc2o1`, the growth inhibition is -1% in test [1] (setting [7]); 72% (active) in test [1] (setting [8]); 74.9% (active) in test [1] (at 50.0 µM); -10% in test [2] (setting [7]); 23% in test [2] (setting [8]); 17.9% in test [2] (at 50.0 µM). For the same molecule, the growth inhibition in test [3] (setting [7]) was -6%; in test [3] (setting [8]), 54%; in test [3] (at 50.0 µM), 42.6%; in test [4] (setting [7]) it was 0%; in test [4] (setting [8]), 10%; in test [4] (at 50.0 µM), 21.2%. The growth inhibition in test [5] (setting [7]) is -4%; in test [5] (setting [8]), 6%; in test [5] (at 50.0 µM), 6.1%; in test [6] (setting [7]), 10%; in test [6] (setting [8]), 49%; in test [6] (at 50.0 µM), 40%.

On to `c1ccc(C2CC(c3ccc4ccccc4c3)=Nc3ccccc3S2)cc1` (stereo not given), for which the growth inhibition in test [1] (setting [7]) was 0%; in test [1] (setting [8]), 40%; in test [1] (at 50.0 µM), 76.8% (active); in test [2] (setting [7]), -4%; in test [2] (setting [8]), 72% (active); in test [2] (at 50.0 µM) it was 50.6%. The growth inhibition in test [3] (setting [7]) was 8%; in test [3] (setting [8]), 78% (active); in test [3] (at 50.0 µM) it was 80.8% (active); in test [4] (setting [7]), -11%; in test [4] (setting [8]), 19%; in test [4] (at 50.0 µM), 69.5%. For the same molecule, the growth inhibition in test [5] (setting [7]) was 21%; in test [5] (setting [8]) it was 91% (active); in test [5] (at 50.0 µM), 96.5% (active); in test [6] (setting [7]) it was 3%; in test [6] (setting [8]) it was 76% (active); in test [6] (at 50.0 µM), 88.1% (active).

As for `CCN(CC)CCCCCCNc1cc(C)cc2ccc(C)nc12`, the growth inhibition in test [1] (setting [7]) was 8%; in test [1] (setting [8]) it was 59%; in test [1] (at 50.0 µM) it was 65.8%; in test [2] (setting [7]) it was 0%; in test [2] (setting [8]), 22%; in test [2] (at 50.0 µM) it was 45.7%. Besides, the growth inhibition in test [3] (setting [7]) was 11%; in test [3] (setting [8]) it was 58%; in test [3] (at 50.0 µM), 39.1%; in test [4] (setting [7]), 0%; in test [4] (setting [8]), 36%; in test [4] (at 50.0 µM), 8.2%. Besides, the growth inhibition in test [5] (setting [7]) is 7%; in test [5] (setting [8]) it was 62%; in test [5] (at 50.0 µM) it was 79.7% (active); in test [6] (setting [7]), 21%; in test [6] (setting [8]) it was 40%; in test [6] (at 50.0 µM), 47.5%.

In the case of `CC1N(O)C(c2ccccc2)C(c2ccccc2)=[N+]1[O-]` (stereo not given), the growth inhibition in test [1] (setting [7]) was 16%; in test [1] (setting [8]), 25%; in test [1] (at 50.0 µM), -5.7%; in test [2] (setting [7]), 11%; in test [2] (setting [8]), 14%; in test [2] (at 50.0 µM), -26.9%. In addition, the growth inhibition in test [3] (setting [7]) was 16%; in test [3] (setting [8]), 26%; in test [3] (at 50.0 µM), -20.4%; in test [4] (setting [7]), 22%; in test [4] (setting [8]), 17%; in test [4] (at 50.0 µM), 8.8%. In addition, the growth inhibition was 22% in test [5] (setting [7]); 26% in test [5] (setting [8]); -20.9% in test [5] (at 50.0 µM); 13% in test [6] (setting [7]); 22% in test [6] (setting [8]); -37.4% in test [6] (at 50.0 µM).

Turning to `OCC(c1ccccc1)c1ccccc1`, the growth inhibition in test [1] (setting [7]) is 24%; in test [1] (setting [8]) it was 42%; in test [1] (at 50.0 µM) it was 77.8% (active); in test [2] (setting [7]) it was 2%; in test [2] (setting [8]) it was 6%; in test [2] (at 50.0 µM) it was 54.5%. Also, the growth inhibition in test [3] (setting [7]) was 41%; in test [3] (setting [8]) it was 34%; in test [3] (at 50.0 µM), 76.5% (active); in test [4] (setting [7]), 2%; in test [4] (setting [8]), 9%; in test [4] (at 50.0 µM), -14.2%. For the same molecule, the growth inhibition was 39% in test [5] (setting [7]); 43% in test [5] (setting [8]); 18% in test [5] (at 50.0 µM); 11% in test [6] (setting [7]); 22% in test [6] (setting [8]); 80.2% (active) in test [6] (at 50.0 µM).

In the case of `CCCCCN(CCCCC)C(C)C(=O)c1ccc2cc(Br)c3ccccc3c2c1` (stereo not given), the growth inhibition in test [1] (setting [7]) is 17%; in test [1] (setting [8]), 61%; in test [1] (at 50.0 µM), 93.9% (active); in test [2] (setting [7]) it was 9%; in test [2] (setting [8]) it was 46%; in test [2] (at 50.0 µM), 90.4% (active). In addition, the growth inhibition in test [3] (setting [7]) was 13%; in test [3] (setting [8]), 71% (active); in test [3] (at 50.0 µM), 90.7% (active); in test [4] (setting [7]), -2%; in test [4] (setting [8]), 42%; in test [4] (at 50.0 µM), 88.7% (active). In addition, the growth inhibition in test [5] (setting [7]) is 14%; in test [5] (setting [8]), 66%; in test [5] (at 50.0 µM), 87.1% (active); in test [6] (setting [7]), 7%; in test [6] (setting [8]), 63%; in test [6] (at 50.0 µM) it was 95.5% (active).

Turning to `CC1(c2ccccc2)OC1C(=O)N(c1ccccc1)c1ccccc1` (stereo not given), the growth inhibition in test [1] (setting [7]) is 14%; in test [1] (setting [8]) it was 99% (active); in test [1] (at 50.0 µM), 95.8% (active); in test [2] (setting [7]) it was 18%; in test [2] (setting [8]) it was 99% (active); in test [2] (at 50.0 µM), 85% (active). The growth inhibition was 12% in test [3] (setting [7]); 98% (active) in test [3] (setting [8]); 53.3% in test [3] (at 50.0 µM); 15% in test [4] (setting [7]); 97% (active) in test [4] (setting [8]); 96.7% (active) in test [4] (at 50.0 µM). Besides, the growth inhibition is 22% in test [5] (setting [7]); 98% (active) in test [5] (setting [8]); 92.7% (active) in test [5] (at 50.0 µM); 21% in test [6] (setting [7]); 97% (active) in test [6] (setting [8]); 97.7% (active) in test [6] (at 50.0 µM).

On to `CC1SC(c2ccc(Cl)cc2)N2C(=O)C(C)SC(c3ccc(Cl)cc3)N2C1=O` (stereo not given), for which the growth inhibition in test [1] (setting [7]) was 84% (active); in test [1] (setting [8]), 91% (active); in test [1] (at 50.0 µM) it was 71% (active); in test [2] (setting [7]), 53%; in test [2] (setting [8]) it was 91% (active); in test [2] (at 50.0 µM), 27.1%. The growth inhibition in test [3] (setting [7]) was 85% (active); in test [3] (setting [8]), 95% (active); in test [3] (at 50.0 µM) it was 30.9%; in test [4] (setting [7]) it was 84% (active); in test [4] (setting [8]), 93% (active); in test [4] (at 50.0 µM), 52.6%. In addition, the growth inhibition is 79% (active) in test [5] (setting [7]); 94% (active) in test [5] (setting [8]); 26.1% in test [5] (at 50.0 µM); 74% (active) in test [6] (setting [7]); 90% (active) in test [6] (setting [8]); 60% in test [6] (at 50.0 µM).

Turning to `S=c1ncc2c([nH]1)C1c3ccccc3C2c2ccccc21`, the growth inhibition was -9% in test [1] (setting [7]); 98% (active) in test [1] (setting [8]); 86% (active) in test [1] (at 50.0 µM); -6% in test [2] (setting [7]); 98% (active) in test [2] (setting [8]); 92% (active) in test [2] (at 50.0 µM). The growth inhibition in test [3] (setting [7]) is 2%; in test [3] (setting [8]), 98% (active); in test [3] (at 50.0 µM), 90.1% (active); in test [4] (setting [7]), 27%; in test [4] (setting [8]) it was 99% (active); in test [4] (at 50.0 µM) it was 88% (active). The growth inhibition was 16% in test [5] (setting [7]); 98% (active) in test [5] (setting [8]); 92.4% (active) in test [5] (at 50.0 µM); -1% in test [6] (setting [7]); 98% (active) in test [6] (setting [8]); 90.5% (active) in test [6] (at 50.0 µM).

For `CCCn1c(=O)c2ccccc2[n+]2c(-c3ccc([N+](=O)[O-])cc3)csc12`, the growth inhibition in test [1] (setting [7]) is 5%; in test [1] (setting [8]), 91% (active); in test [1] (at 50.0 µM), 93% (active); in test [2] (setting [7]), 1%; in test [2] (setting [8]), 92% (active); in test [2] (at 50.0 µM) it was 91.8% (active). The growth inhibition in test [3] (setting [7]) is 1%; in test [3] (setting [8]) it was 67%; in test [3] (at 50.0 µM), 92.1% (active); in test [4] (setting [7]), -7%; in test [4] (setting [8]), 77% (active); in test [4] (at 50.0 µM), 67.1%. Besides, the growth inhibition in test [5] (setting [7]) is -17%; in test [5] (setting [8]) it was 97% (active); in test [5] (at 50.0 µM) it was 93.5% (active); in test [6] (setting [7]) it was 11%; in test [6] (setting [8]) it was 85% (active); in test [6] (at 50.0 µM), 92.2% (active).
